According to PubChem BioAssay (Tox21):
Values joined by “and” are separate entries in the source; they are usually repeats but may differ in a detail not shown here. Equal values may be shown once. Results filed as inconclusive are left out. Some structures have more than one record in an assay (separate samples or runs), and their calls can disagree. Active and inactive are the calls of the source. Unless noted, calls come from the whole dose curve; as a rule, active = well fitted curve in the direction sought with a large enough effect in the repeat runs; inconclusive = weak or mixed curves; inactive = no such curve, though single readings can be large; an effect the other way counts as inactive or inconclusive.

Legend:
[1] = A CellTox Green Cytotoxicity Assay to monitor cytotoxicity in HepG2 cells - 0 hour (AID 1224882); note: nearly all actives have a fitted effect of over 35% in size
Summary of the method: (§1)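 HepG2 cells, 600/well, preincubated 5 h with CellTox Green dye, then exposed to Tox21 compounds in DMSO at 37 C for up to 40 h. Dead-cell DNA fluorescence read at the indicated time point.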

[2] = A CellTox Green Cytotoxicity Assay to monitor cytotoxicity in HepG2 cells - 32 hour (AID 1224883); note: nearly all actives have a fitted effect of over 50% in size
Summary of the method: as §1

[3] = A CellTox Green Cytotoxicity Assay to monitor cytotoxicity in HEK293 cells - 8 hour (AID 1224884); note: nearly all actives have a fitted effect of over 35% in size
Summary of the method: (§2)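 HEK293 cells, 600/well, were preincubated 5 hours and then exposed to compounds at 37 C for up to 40 hours. A cell-impermeant cyanine dye staining dead-cell DNA was read by fluorescence at 0, 8, 16, 24, 32 and 40 h time points.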

[4] = qHTS RealTime-Glo MT Cell Viability Assay in HepG2 cells - 16 hour (AID 1224885); note: nearly all actives have a fitted effect of over 50% in size
Summary of the method: (§3)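 HepG2 suspension premixed with RealTime-Glo reagents is plated at 600 cells per well and left 5 h at 37 C/5% CO2. Compounds in DMSO then go in, and bioluminescence reflecting viable cell number is recorded over 40 h.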

[5] = A CellTox Green Cytotoxicity Assay to monitor cytotoxicity in HEK293 cells - 16 hour (AID 1224888); note: nearly all actives have a fitted effect of over 35% in size
Summary of the method: as §2

[6] = qHTS RealTime-Glo MT Cell Viability Assay in HepG2 cells - 0 hour (AID 1224889); note: nearly all actives have a fitted effect of over 50% in size
Summary of the method: as §3

[7] = A CellTox Green Cytotoxicity Assay to monitor cytotoxicity in HepG2 cells - 8 hour (AID 1224890); note: nearly all actives have a fitted effect of over 45% in size
Summary of the method: as §1

[8] = qHTS assay to identify small molecule antagonists of the estrogen receptor alpha (ER-alpha) signaling pathway using the BG1 cell line in the presence of 0.1 nM 17-beta-estradiol - cell viability counter screen (AID 1259241); note: nearly all actives have a fitted effect of over 40% in size
Summary of the method: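 Estradiol-stimulated (0.1 nM) VM7Luc4E2 cells exposed to compounds 22 hr; viability measured by fluorescence of cleaved CellTiter-Fluor substrate after 30 min.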

[9] = qHTS assay to identify small molecule antagonists of the androgen receptor (AR) signaling pathway using the MDA cell line in the presence of 0.5 nM R1881 - cell viability counter screen (AID 1259242); note: nearly all actives have a fitted effect of over 45% in size
Summary of the method: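 MDA-kb2 cells (MMTV-luciferase, AR/GR responsive) were treated with compounds plus 0.5 nM R1881 (final) for 16 hr at 37C, 0% CO2. Viability was then read in the same wells as live-cell protease fluorescence (CellTiter-Fluor, 30 min).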

[10] = qHTS assay to identify small molecule HDAC inhibitors (AID 1259364); note: nearly all actives have a fitted effect of over 45% in size; note: potency is the fitted concentration of half-maximal effect
Summary of the method: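 Wild-type HCT-116 cells, plated overnight at 37 C, exposed to compounds 2 hr at 37 C; luminogenic HDAC-Glo substrate then added 30 min at room temperature. Luminescence reports relative endogenous class I/II HDAC activity.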

[11] = qHTS assay to identify small molecule HDAC inhibitors - cell viability counter screen (AID 1259365); note: series mostly up to about 92 µM; nearly all actives have a fitted effect of over 50% in size
Summary of the method: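 After overnight seeding at 1,500 cells per well, wild-type HCT-116 cultures took up compounds in DMSO for 2hr at 37 C. Viable cell content came from luminescence with CellTiter-Glo.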

[12] = qHTS assay to identify small molecule agonists of the sonic hedgehog signaling (Shh) pathway - cell viability counter screen (AID 1259366); note: nearly all actives have a fitted effect of over 50% in size; note: potency is the fitted concentration of half-maximal effect
Summary of the method: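 Same-well cytotoxicity read. Gli1-Luc reporter 3T3 cells; compounds 24hr, 37C/5% CO2; CellTiter-Fluor fluorescence.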

[13] = qHTS assay to identify small molecule antagonists of the sonic hedgehog signaling (Shh) pathway - cell viability counter screen (AID 1259367); note: nearly all actives have a fitted effect of over 55% in size; note: potency is the fitted concentration of half-maximal effect
Summary of the method: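 After a 4 hr settling period, 3T3 Gli1-Luc cells were treated with DMSO-dissolved chemicals and conditioned medium, kept 24 hr at 37C in 5% CO2, and assayed for viability by CellTiter-Fluor fluorescence following 1 hr reagent incubation.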

[14] = qHTS assay to identify small molecule agonists of the sonic hedgehog signaling (Shh) pathway (AID 1259368; calls by dose curve; note: nearly all actives have a fitted effect of over 15% in size; note: potency is the fitted concentration of half-maximal effect)
Summary of the method: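 NIH/3T3-derived 3T3Gli1-Luc cells with stably integrated Gli1-driven firefly luciferase, 2,000 cells/well, compounds added after 4 hr. Incubated 24 hr at 37C, 5% CO2; luminescence read after 30 min with luciferase reagent at room temperature.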

[15] = qHTS assay to identify small molecule antagonists of the sonic hedgehog signaling (Shh) pathway (AID 1259369; calls by dose curve; note: nearly all actives have a fitted effect of over 45% in size; note: potency is the fitted concentration of half-maximal effect)
Summary of the method: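 NIH/3T3-derived Gli1-Luc reporter cells plated 4 h, dosed with compound, then stimulated with conditioned medium for 24 h at 37 C. Firefly luciferase luminescence read after 30 min with detection reagent at room temperature.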

[16] = qHTS RealTime-Glo MT Cell Viability Assay in HEK293 cells - 24 hour (AID 1224886); note: nearly all actives have a fitted effect of over 50% in size; note: potency is the fitted concentration of half-maximal effect
Summary of the method: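 Reads taken at 0, 8, 16, 24, 32 and 40 h from the same wells. HEK293 cells (600/well) carried RealTime-Glo reagents from seeding, with compound added after a 5 h settle at 37 C.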

[17] = qHTS RealTime-Glo MT Cell Viability Assay in HEK293 cells - 8 hour (AID 1224887)
Summary of the method: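 600 cells/well were plated with the nonlytic NanoLuc/prosubstrate reagent, pre-incubated 5 h, then given 23 nL of compound in DMSO. Incubation at 37 C for 40 h, with luminescence from viable-cell-reduced substrate read repeatedly from 0 h.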

[18] = target: Estrogen receptor (Homo sapiens) (UniProt P03372); test: qHTS assay to identify small molecule antagonists of the estrogen receptor alpha (ER-alpha) signaling pathway using the BG1 cell line in the presence of 0.1 nM 17-beta-estradiol (AID 1259244); note: nearly all actives have a fitted effect of over 50% in size
Chain of Estrogen receptor (Homo sapiens) (P03372 whole entry, looked up): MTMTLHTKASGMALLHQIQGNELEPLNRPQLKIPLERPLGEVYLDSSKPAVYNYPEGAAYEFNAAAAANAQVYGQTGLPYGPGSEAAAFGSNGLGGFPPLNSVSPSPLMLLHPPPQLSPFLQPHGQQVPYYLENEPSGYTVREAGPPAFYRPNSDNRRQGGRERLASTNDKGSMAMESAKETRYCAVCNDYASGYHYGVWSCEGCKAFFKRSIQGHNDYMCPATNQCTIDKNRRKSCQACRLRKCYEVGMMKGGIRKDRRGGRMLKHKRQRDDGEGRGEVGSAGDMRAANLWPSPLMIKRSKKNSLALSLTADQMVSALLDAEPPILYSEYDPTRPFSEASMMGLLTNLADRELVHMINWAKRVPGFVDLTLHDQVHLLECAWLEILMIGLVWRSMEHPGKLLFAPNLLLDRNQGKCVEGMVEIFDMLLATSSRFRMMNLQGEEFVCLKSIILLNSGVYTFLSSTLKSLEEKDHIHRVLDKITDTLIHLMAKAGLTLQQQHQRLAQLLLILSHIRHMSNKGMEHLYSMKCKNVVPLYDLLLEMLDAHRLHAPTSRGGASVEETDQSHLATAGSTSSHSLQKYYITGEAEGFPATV
Summary of the method: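 VM7Luc4E2 cells (endogenous full-length ER-alpha, 4×ERE-luciferase), kept 5 days in phenol red-free, charcoal-stripped FBS medium; 4,000 cells/well. Compounds added with 0.1 nM (final) 17beta-estradiol, 22 hr at 37C; luminescence read with ONE-Glo after 30 min.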

[19] = qHTS assay to identify small molecule phospholipidosis (PLD) inducers (AID 1259344; active = well fitted curve in the direction sought with a large enough effect; an effect the other way counts as inactive or inconclusive)
Summary of the method: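 HepG2 cells grown on collagen I take up LipidTOX Red while exposed to compound for 24 h; after fixation they are imaged at 20x and pit metrics are extracted.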

[20] = target: Androgen receptor (Homo sapiens) (UniProt P10275); test: qHTS assay to identify small molecule antagonists of the androgen receptor (AR) signaling pathway using the MDA cell line in the presence of 0.5 nM R1881 (AID 1259243); note: nearly all actives have a fitted effect of over 50% in size
Chain of Androgen receptor (Homo sapiens) (P10275 whole entry, looked up): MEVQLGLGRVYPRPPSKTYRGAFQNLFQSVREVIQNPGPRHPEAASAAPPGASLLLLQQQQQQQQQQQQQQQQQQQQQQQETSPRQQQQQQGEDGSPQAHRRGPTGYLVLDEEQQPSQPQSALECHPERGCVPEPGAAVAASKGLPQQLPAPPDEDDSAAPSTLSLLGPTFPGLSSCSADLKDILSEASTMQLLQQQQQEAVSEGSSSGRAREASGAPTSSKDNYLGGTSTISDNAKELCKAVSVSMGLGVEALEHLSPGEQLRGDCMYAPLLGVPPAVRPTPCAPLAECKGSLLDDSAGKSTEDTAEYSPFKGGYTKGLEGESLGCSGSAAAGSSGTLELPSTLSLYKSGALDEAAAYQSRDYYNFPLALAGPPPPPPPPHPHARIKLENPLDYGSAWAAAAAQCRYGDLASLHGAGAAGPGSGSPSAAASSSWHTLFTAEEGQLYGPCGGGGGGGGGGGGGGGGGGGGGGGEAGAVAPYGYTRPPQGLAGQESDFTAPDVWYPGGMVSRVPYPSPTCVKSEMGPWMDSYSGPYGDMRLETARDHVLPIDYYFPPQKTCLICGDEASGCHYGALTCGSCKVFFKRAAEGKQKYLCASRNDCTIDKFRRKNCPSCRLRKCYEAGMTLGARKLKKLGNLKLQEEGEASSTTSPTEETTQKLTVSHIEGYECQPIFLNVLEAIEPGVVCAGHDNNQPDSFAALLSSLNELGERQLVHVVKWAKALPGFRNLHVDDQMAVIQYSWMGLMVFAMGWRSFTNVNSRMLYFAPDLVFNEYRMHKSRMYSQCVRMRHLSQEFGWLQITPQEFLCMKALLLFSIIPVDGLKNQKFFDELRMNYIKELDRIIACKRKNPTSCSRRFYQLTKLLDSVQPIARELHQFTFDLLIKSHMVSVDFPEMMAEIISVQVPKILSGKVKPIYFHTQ
Summary of the method: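 MDA-kb2 cells (MMTV-luciferase, responsive to AR and GR) at 3,000/well, rested 5 h at 37C, 0% CO2, then given compounds plus 0.5 nM R1881 (final) for 16 hr. Luciferase read with ONE-Glo after 30 min at room temperature.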

Measured: Potency

CC(COCC(C)OC(=O)c1ccccc1)OC(=O)c1ccccc1 (configuration not stated)
not listed: [16] | [17] | [18] | [19] | [20]
inactive: all other assays above

Cc1ccc([N+](=O)[O-])cc1N
not listed: [3] | [11] | [19] | [20]
inactive: all other assays above

OC[C@H]1O[C@@H](Oc2ccc(O)cc2)[C@H](O)[C@@H](O)[C@@H]1O
not listed: [3] | [20]
inactive: all other assays above

Cc1cc(CC(=O)O)n(C)c1C(=O)c1ccc(Cl)cc1
not listed: [3] | [11] | [18] | [20]
inactive: all other assays above

CCCN(CCC)C(=O)SCC
not listed: [1] | [11] | [19]
inactive: all other assays above

CCCCCC(C)=O
inactive and 54.5 µM (active): [13]
inactive and 27.3 µM (active): [15]
not listed: [11] | [18] | [19] | [20]
inactive: all other assays above

OCC(O)CS (configuration not stated)
not listed: [1]
inactive: all other assays above

NC1CCCCC1N (configuration not stated)
not listed: [3] | [18] | [19] | [20]
inactive: all other assays above

c1cnc2c(c1)ccc1cccnc12
active: [16] 3.5 µM and 8.71 µM and 9.77 µM | [10] 19.5 µM and 24.3 µM and 27.3 µM | [12] 24.6 µM | [13] 13.8 µM and 68.6 µM and 43.3 µM | [14] 3.09 µM and 24.3 µM and 21.7 µM
not listed: [8] | [18] | [19] | [20]
inactive: all other assays above

OCc1ccc(Cl)cc1Cl
not listed: [3] | [18] | [20]
inactive: all other assays above

CC(C=O)Cc1ccc(C(C)(C)C)cc1 (configuration not stated)
not listed: [3] | [18] | [19]
inactive: all other assays above

NC(N)=S
not listed: [3] | [11] | [19] | [20]
inactive: all other assays above

CC(=O)Nc1ccc(CC(=O)O)cc1
not listed: [3] | [11] | [20]
inactive: all other assays above

O=C1C(N(CO)C(=O)NCO)N(CO)C(=O)N1CO (configuration not stated)
not listed: [3] | [19] | [20]
inactive: all other assays above

COc1ccc([C@@H]2CC(=O)c3c(O)cc(O[C@@H]4O[C@H](CO[C@@H]5O[C@@H](C)[C@H](O)[C@@H](O)[C@H]5O)[C@@H](O)[C@H](O)[C@H]4O)cc3O2)cc1OC
not listed: [3] | [19] | [20]
inactive: all other assays above

O=Cc1ccc(CO)o1
not listed: [1] | [19] | [20]
inactive: all other assays above
